Data taken from PubChem BioAssay (NCI).
About 83,000 compounds went through this panel and 20% of them were active in at least one assay; those are over-represented in the sample as a whole.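 Single-concentration screen, 48 h exposure, 96-well plates. Endpoint: percent growth. Below 10 = active.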 Unmarked numbers belong to inactive results. Active and inactive are the calls of the source.

Columns and labels:
Assay in all cases: NCI-60 one-dose screen, 48 h (100 = growth as untreated, 0 = no growth, -100 = all killed)
Settings in all cases: 10 µM unless noted
[1] = system: HCT-15 colon
[2] = system: HT29 colon
[3] = system: SNB-75 CNS
[4] = system: SNB-19 CNS
[5] = system: U251 CNS
[6] = system: PC-3 prostate
[7] = system: SK-MEL-5 melanoma
[8] = system: UACC-62 melanoma
[9] = system: LOX IMVI melanoma
[10] = system: SK-MEL-28 melanoma

Structure (SMILES) | growth [1] | growth [2] | growth [3] | growth [4] | growth [5] | growth [6] | growth [7] | growth [8] | growth [9] | growth [10]
S=C(Cc1ccccc1)N1CCN(c2ccccc2Cl)CC1 | 106% | 100% | 96.8% | 116% | 99.2% | 86.6% | 90.9% | 86.2% | 105% | 119%
COc1ccc2nc(-c3ccc(-c4noc(-c5ccc(Cl)cc5)n4)cc3)[nH]c2c1 | 75.8% | 82% | 31.8% | 95.6% | 78.2% | 67.1% | 78.8% | 58.3% | 57.3% | 79.7%
COc1cc(C2CC(c3cccc(Nc4ccnc5cc(Cl)ccc45)c3)=NN2C=O)cc(OC)c1OC (stereo not given) | 27.6% | -54.3% (active) | -26.9% (active) | 36.9% | 21.5% | 16.7% | 4.37% (active) | -35% (active) | 19.9% | 7.27% (active)
COc1ccc2[nH]cc(C3(c4c[nH]c5ccc(OC)cc45)C(=O)Nc4ccc(F)cc43)c2c1 | 86.6% | 68% | 42.9% | 97.2% | 82.5% | 9.66% (active) | 84.1% | 82.3% | 58.5% | 96.4%
COc1ccccc1-[n+]1cc(-c2ccc(-c3ccccc3)cc2)n2c1CCCCC2 | 66% | 1.07% (active) | 16% | 11.7% | 10.6% | 1.3% (active) | -78.8% (active) | 2.5% (active) | 11.3% | 27.8%
COc1cnc2c(c1)C(=O)c1c-2n(CCCNC(C)C)c(=O)c2cc(Cl)ccc12 | -47.2% (active) | -90.6% (active) | 10.4% | -23.2% (active) | -86.6% (active) | -51.7% (active) | -81.3% (active) | -62.8% (active) | -88.1% (active) | -89.7% (active)
C=C(COC(C)=O)[C@H]1CC/C(C)=C/CC/C(C)=C/CC[C@@]2(C)O[C@H]2C1 | 96% | 108% | 109% | 106% | 98.3% | 129% | 108% | 99.6% | 94.6% | 104%
O=C(NCCN1CCCCC1)n1cc(-c2ccncc2)c(-c2ccc(Cl)c(O)c2)n1 | 86.6% | 95.5% | 78.9% | 101% | 98.5% | 84.6% | 73.2% | 37.9% | 64.7% | 37.5%
c1ccc(-c2nnn(-c3ccccc3)n2)cc1 | 114% | 104% | 90.4% | 101% | 99.1% | 103% | 104% | 94.1% | 116% | 110%
COc1ccc(/C=N/NC(N)=S)c(OC)n1 | 86.9% | 93.4% | 79.5% | 102% | 95.8% | 105% | 93.1% | 96.8% | 102% | 98.5%
O=C(NO)c1ccc(CNc2cccc3nc(C4CC4)n(-c4ccccc4)c(=O)c23)cc1 | 7.98% (active) | 24.8% | 33% | 25.9% | -7.99% (active) | -47% (active) | 2.95% (active) | -22.2% (active) | -34.9% (active) | 9.83% (active)
COC(=O)C(Br)(C(=O)OC)C(Br)C(Br)C(Br)c1ccccc1 (stereo not given) | -37.8% (active) | 32.3% | 92.4% | 98.6% | 81.5% | 93.3% | 98.4% | 60.2% | 9.1% (active) | 108%
CC(C)(C)c1cc(C[P+](c2ccccc2)(c2ccccc2)c2ccccc2)cc(C(C)(C)C)c1O | 23.2% | -13.1% (active) | 2.05% (active) | 24.5% | 5.39% (active) | -10.5% (active) | -96.9% (active) | -3.2% (active) | 5.93% (active) | 38.4%
CC(SC(C)C(=O)N/N=C/c1cccc(Cl)c1)C(=O)N/N=C\c1cccc(Cl)c1 (stereo not given) | 86.5% | 79% | 83.7% | 89.5% | 48.2% | 53.5% | 98.2% | 92.1% | 7.06% (active) | 117%
N/N=C(\C(=N\N)c1ccccc1)c1ccccc1 | 104% | 94.7% | 86.4% | 96.6% | 104% | 88.7% | 101% | 90.2% | 97.3% | 105%
Nc1c(C(=O)C[C@@H](N)CO)ccc2c1C(=O)CCO2 | 6.97% (active) | -3.16% (active) | 86.2% | 27.4% | 16.7% | 57% | 60.8% | 30.5% | -61.7% (active) | 39.1%
COc1ccccc1CNCCCN1C(=O)c2ccc3c4c(ccc(c24)C1=O)C(=O)N(CCCNCCCN)C3=O | 8.83% (active) | -31.5% (active) | 46% | 11.9% | -72.5% (active) | 18.7% | -97.8% (active) | -50% (active) | -7.09% (active) | 22.7%
CC(=O)c1ccc(N2C(=O)c3ccc(Oc4ccccc4)cc3C2=O)cc1 | 111% | 104% | 108% | 105% | 108% | 91.2% | 103% | 98.9% | 103% | 111%
CCOC(=O)C(Cc1ccccc1)n1c(O)c(/C=N/c2ncc(Cc3ccc(Cl)cc3Cl)s2)sc1=S (stereo not given) | 10.5% | -16.7% (active) | 22% | 19.3% | 4.53% (active) | -16.2% (active) | -3.04% (active) | -0.818% (active) | 21% | 31.8%
COc1cccc(C2C(C#N)=C(N)Oc3cc4c(cc32)OCO4)c1 (stereo not given) | 16.4% | 8.91% (active) | 8.73% (active) | 39.2% | 23.4% | 27.4% | 4.73% (active) | 33.6% | 23.1% | 43%

Structure (SMILES) | growth [1] | growth [2] | growth [3] | growth [4] | growth [5] | growth [6] | growth [7] | growth [8] | growth [9] | growth [10]
Cc1ccc([C@H]2c3[nH]c4ccccc4c3C[C@H]3C(=O)N(CCCCCCC(=O)NO)CC(=O)N23)cc1 | 102% | 37.2% | -7.38% (active) | 52.5% | 50.7% | 44.3% | 37.4% | 24.1% | -37.2% (active) | 37.5%
Cc1cc(C#Cc2ccc(C(C)(C)C)cc2)ccc1-n1c(/C=C/c2c(Cl)cccc2Cl)nc2ccccc2c1=O | 90.9% | 93.2% | 82% | 105% | 93.9% | 80.8% | 106% | 101% | 87.3% | 126%
COc1cc(C2CC(c3ccc(Cl)cc3)=NN2C=O)ccc1Oc1ccnc2cc(Cl)ccc12 (stereo not given) | 85.7% | 58% | 7.19% (active) | 72.6% | 72.5% | 66.8% | 51% | 74.6% | 74.2% | 74.4%
Cc1c(C(=O)Nc2ccccc2F)sc2c(=O)[nH]cnc12 | 59% | 63.8% | 77.9% | 96% | 89.7% | 81.9% | 92.3% | 78.4% | 85% | 94.3%
FC(F)(F)c1nn[nH]n1 | 105% | 100% | 102% | 116% | 99.5% | 96.9% | 103% | 107% | 87.2% | 113%
COc1ccc(-c2ccc(-c3ccc(C(=N)N)s3)s2)cc1 | -73.7% (active) | -81.9% (active) | -84.2% (active) | -61.9% (active) | -70.3% (active) | -92.8% (active) | -97.8% (active) | -91% (active) | -74.7% (active) | -75.5% (active)
CCN(CC)CC(=O)Nc1c(C)ccc(N)c1C | 97.1% | 91.7% | 91.7% | 100% | 96.1% | 97.5% | 99.6% | 97.6% | 96.4% | 107%
O=C1Nc2ccc(Cl)cc2/C1=C\c1c(-c2ccc(F)cc2)nc2ccccn12 | 21.4% | 0.999% (active) | -49.4% (active) | 41.6% | 23.2% | 18.8% | -28.4% (active) | 7.95% (active) | -30.1% (active) | 6.38% (active)
C=C(c1ccc(C(=O)NCCCn2ccnc2)cc1)c1cc2c(cc1C)C(C)(C)CCC2(C)C | 21.1% | 16.1% | 41.4% | 48.4% | 12.1% | -6.2% (active) | 0.58% (active) | 66.7% | -25.7% (active) | 6.96% (active)
COc1ccc2[nH]cc(C3(c4c[nH]c5ccc(OC)cc45)C(=O)Nc4ccc(Cl)cc43)c2c1 | 69.1% | 44.9% | 39.7% | 82.3% | 72.2% | 15% | 89.2% | 73% | 45% | 95.3%
CC(C)(c1ccccc1)c1cc(O)c(C(C)(C)c2ccccc2)cc1O | 21.3% | 15.8% | 43.5% | 37.8% | 36.5% | 16.9% | 11.3% | 20.6% | 32.7% | 53.2%
O=S(=O)(Nc1ccc2ccccc2c1)N1CCCCC1 | 40.6% | 40.9% | 52% | 90.2% | 57.2% | 61% | 59.8% | 56% | 51.8% | 73.6%
COc1ccccc1/C=C/C(=O)CCC(=O)O | 113% | 107% | 98.5% | 114% | 107% | 94.5% | 109% | 108% | 99.8% | 110%
CC(=O)Oc1ccccc1C(=O)Nc1ncc([N+](=O)[O-])s1 | 32.3% | 44.9% | 46.4% | 41.7% | 39.2% | 10.1% | 22.8% | 1.31% (active) | 23.4% | 49.3%
Clc1ccc(-c2nc(-c3cccs3)no2)cc1 | 106% | 96% | 88.6% | 105% | 84.6% | 84.4% | 87.9% | 88.1% | 94.7% | 112%
CCOC(=O)C1=C(C(=O)OCC)N(c2cc(OC)c(OC)c(OC)c2)C(N)=C(C#N)C1c1cc(=O)[nH]c2ccccc12 (stereo not given) | 106% | 112% | 83% | 98.4% | 98.7% | 123% | 95.9% | 88.6% | 93.7% | 114%
Cn1c(-c2ccccc2)cc(=O)n1-c1ccccc1 | 104% | 106% | 92.9% | 108% | 109% | 100% | 104% | 103% | 101% | 113%
COC(=O)[C@@H](Cc1c[nH]c2ccccc12)NC(=O)/C=C/c1ccccc1 | 13.7% | 85.5% | 15.3% | 46.4% | 14.2% | 18.7% | 31.4% | 44.1% | 38.3% | 44.3%
CS(=O)(=O)c1ccc(C(=O)N/N=C/c2cccc3ccccc23)cc1 | 49.8% | 49.5% | 89.7% | 79.8% | 76.3% | 78.8% | 67.2% | 61.6% | 72.4% | 89.4%
N=C(N)c1ccc(-c2ccc(-c3cccs3)s2)cc1F | -66.8% (active) | -82.1% (active) | -96.5% (active) | -65.1% (active) | -86.6% (active) | -72.4% (active) | -98% (active) | -79.7% (active) | -76.7% (active) | -96% (active)
